The values below come from article PMC7862700, “An all-to-all approach to the identification of sequence-specific readers for epigenetic DNA modifications on cytosine”.

What all share (assay): DAPPL (digital affinity profiling via proximity ligation, sequencing); 10 mM Tris-HCl pH 7.5, 50 mM NaCl, 1 mM DTT, 4% glycerol, room temperature, 30 min; GST-TFs on glutathione beads, 16-mer random dsDNA library, 0.1% formaldehyde crosslink after washing; high values mean tight binding
The target of one assay is T1, FEV (Homo sapiens, UniProt Q99581 1-238).
T1 sequence: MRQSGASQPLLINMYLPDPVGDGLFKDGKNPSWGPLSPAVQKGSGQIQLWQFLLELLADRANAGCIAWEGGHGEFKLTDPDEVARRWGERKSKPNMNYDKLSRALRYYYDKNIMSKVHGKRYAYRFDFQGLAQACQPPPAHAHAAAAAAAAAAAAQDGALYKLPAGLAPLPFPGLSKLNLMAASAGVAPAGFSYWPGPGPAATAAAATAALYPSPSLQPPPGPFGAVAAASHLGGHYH
As to conditions: protein: recombinant; tags: N-terminal GST; dsDNA, one strand shown. A digest of the protocol: (§1)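 A tag-only sample was pooled with DNA-barcoded human transcription factors that had been expressed in yeast as GST fusions and captured on glutathione beads. The pools were incubated for 30 min at room temperature with 200 nmole of a random double-stranded 16-mer DNA library in Tris/NaCl/DTT/glycerol buffer, then washed, crosslinked with 0.1% formaldehyde, proximity-ligated (BsaI/T4 ligase, 1 h, 37 °C), PCR-amplified and sequenced on an Illumina NextSeq500. Binding signal is each hexamer's read frequency for a factor divided by its frequency for the tag-only sample.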

In the next assay the target is ETV5 (Homo sapiens, UniProt P41161 1-510). To be noted: protein: recombinant; tags: N-terminal GST; dsDNA, one strand shown. Put shortly: as §1
The target in another assay is HSF1 (Homo sapiens, UniProt Q00613 1-529). To be noted: protein: recombinant; tags: N-terminal GST; chain copies: 3; dsDNA, one strand shown. Put shortly: as §1
A further assay concerns the target T2, SPIC (Homo sapiens, UniProt Q8N5J4 1-248).
T2 sequence: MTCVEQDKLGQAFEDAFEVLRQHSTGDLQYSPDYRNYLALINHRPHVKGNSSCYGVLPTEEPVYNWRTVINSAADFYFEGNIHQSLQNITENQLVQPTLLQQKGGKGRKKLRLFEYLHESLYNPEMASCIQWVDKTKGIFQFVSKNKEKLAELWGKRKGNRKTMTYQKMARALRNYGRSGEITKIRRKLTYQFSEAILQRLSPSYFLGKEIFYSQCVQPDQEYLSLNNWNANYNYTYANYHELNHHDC
To be noted: protein: recombinant; tags: N-terminal GST; dsDNA, one strand shown. Put shortly:
as §1

For the next assay, the target named is ELF4 (Homo sapiens, UniProt Q99607 1-663). As to conditions: protein: recombinant; tags: N-terminal GST; dsDNA, one strand shown. Put shortly: as §1
Another assay deals with T3, ELK4 (Homo sapiens, UniProt P28324-2 1-405).
T3 sequence: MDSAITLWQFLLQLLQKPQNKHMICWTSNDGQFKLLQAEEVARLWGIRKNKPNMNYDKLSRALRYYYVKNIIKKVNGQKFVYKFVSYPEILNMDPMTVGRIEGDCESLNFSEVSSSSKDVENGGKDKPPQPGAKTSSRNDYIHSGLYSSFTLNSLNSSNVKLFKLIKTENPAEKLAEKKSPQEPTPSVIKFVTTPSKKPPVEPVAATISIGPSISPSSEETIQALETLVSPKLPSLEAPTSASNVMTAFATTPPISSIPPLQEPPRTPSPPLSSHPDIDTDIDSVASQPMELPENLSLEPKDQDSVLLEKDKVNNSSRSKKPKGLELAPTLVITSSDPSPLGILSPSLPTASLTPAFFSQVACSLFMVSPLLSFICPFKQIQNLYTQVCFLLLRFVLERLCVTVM
As to conditions: protein: recombinant; tags: N-terminal GST; dsDNA, one strand shown. Put shortly:
as §1

In another assay the target is T4, ETV2 (Homo sapiens, UniProt O00321 1-342).
T4 sequence: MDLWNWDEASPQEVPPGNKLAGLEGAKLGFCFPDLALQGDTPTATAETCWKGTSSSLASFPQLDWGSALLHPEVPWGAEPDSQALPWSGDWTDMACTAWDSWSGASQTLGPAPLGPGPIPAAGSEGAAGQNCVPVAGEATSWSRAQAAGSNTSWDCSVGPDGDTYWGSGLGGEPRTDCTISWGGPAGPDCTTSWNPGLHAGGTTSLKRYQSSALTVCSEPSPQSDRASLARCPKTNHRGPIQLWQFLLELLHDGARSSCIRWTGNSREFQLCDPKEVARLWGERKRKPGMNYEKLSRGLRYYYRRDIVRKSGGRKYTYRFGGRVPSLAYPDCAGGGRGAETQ
As to conditions: protein: recombinant; tags: N-terminal GST; dsDNA, one strand shown. A digest of the protocol: as §1

The target in another assay is T5, ELF3 (Homo sapiens, UniProt P78545 1-371).
T5 sequence: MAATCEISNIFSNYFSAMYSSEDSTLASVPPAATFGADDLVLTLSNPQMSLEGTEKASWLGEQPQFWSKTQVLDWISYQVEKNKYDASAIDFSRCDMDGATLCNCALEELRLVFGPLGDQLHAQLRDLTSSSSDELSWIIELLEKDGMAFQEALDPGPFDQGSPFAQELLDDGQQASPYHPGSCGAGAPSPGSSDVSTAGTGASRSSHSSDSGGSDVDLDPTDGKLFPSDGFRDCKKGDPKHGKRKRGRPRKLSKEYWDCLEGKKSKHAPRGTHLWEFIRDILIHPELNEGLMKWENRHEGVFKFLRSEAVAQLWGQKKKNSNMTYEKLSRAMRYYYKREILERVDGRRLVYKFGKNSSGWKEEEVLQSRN
As to conditions: protein: recombinant; tags: N-terminal GST; dsDNA, one strand shown. A digest of the protocol:
as §1

For another assay, the target named is CRX (Homo sapiens, UniProt O43186 1-299). As to conditions: protein: recombinant; tags: N-terminal GST; dsDNA, one strand shown. Put shortly:
as §1

In a further assay the target is ETV1 (Homo sapiens, UniProt P50549 1-477). To be noted: protein: recombinant; tags: N-terminal GST; dsDNA, one strand shown. Put shortly:
as §1

In another assay the target is T6, ERF (Homo sapiens, UniProt P50548 1-548).
T6 sequence: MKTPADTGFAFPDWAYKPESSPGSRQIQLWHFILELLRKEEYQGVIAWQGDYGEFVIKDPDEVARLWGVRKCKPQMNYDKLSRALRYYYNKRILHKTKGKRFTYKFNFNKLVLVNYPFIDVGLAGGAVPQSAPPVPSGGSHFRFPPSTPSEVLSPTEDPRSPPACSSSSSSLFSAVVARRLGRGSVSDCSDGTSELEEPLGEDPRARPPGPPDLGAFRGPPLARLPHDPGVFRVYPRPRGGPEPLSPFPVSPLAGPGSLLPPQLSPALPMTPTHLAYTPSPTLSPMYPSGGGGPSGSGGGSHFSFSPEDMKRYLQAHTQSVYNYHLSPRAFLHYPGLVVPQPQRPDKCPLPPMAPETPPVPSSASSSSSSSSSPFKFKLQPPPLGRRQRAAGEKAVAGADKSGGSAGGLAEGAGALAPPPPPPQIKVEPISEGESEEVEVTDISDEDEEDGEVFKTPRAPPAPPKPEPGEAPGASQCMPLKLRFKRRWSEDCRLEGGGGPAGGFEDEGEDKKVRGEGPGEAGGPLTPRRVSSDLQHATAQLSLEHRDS
As to conditions: protein: recombinant; tags: N-terminal GST; dsDNA, one strand shown. Put shortly:
as §1

A further assay addresses T7, ETV3L (Homo sapiens, UniProt Q6ZN32 1-361).
T7 sequence: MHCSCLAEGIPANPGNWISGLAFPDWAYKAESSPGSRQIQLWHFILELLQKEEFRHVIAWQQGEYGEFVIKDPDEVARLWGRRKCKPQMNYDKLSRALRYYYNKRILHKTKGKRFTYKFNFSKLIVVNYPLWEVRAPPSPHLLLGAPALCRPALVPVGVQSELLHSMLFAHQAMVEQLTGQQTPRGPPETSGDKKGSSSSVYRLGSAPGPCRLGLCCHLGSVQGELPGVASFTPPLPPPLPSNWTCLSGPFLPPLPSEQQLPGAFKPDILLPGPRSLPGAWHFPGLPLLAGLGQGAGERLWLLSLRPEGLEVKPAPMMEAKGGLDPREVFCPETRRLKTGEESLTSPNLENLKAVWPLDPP
As to conditions: protein: recombinant; tags: N-terminal GST; dsDNA, one strand shown. A digest of the protocol:
as §1

The target in another assay is T8, ETS2 (Homo sapiens, UniProt P15036 1-469).
T8 sequence: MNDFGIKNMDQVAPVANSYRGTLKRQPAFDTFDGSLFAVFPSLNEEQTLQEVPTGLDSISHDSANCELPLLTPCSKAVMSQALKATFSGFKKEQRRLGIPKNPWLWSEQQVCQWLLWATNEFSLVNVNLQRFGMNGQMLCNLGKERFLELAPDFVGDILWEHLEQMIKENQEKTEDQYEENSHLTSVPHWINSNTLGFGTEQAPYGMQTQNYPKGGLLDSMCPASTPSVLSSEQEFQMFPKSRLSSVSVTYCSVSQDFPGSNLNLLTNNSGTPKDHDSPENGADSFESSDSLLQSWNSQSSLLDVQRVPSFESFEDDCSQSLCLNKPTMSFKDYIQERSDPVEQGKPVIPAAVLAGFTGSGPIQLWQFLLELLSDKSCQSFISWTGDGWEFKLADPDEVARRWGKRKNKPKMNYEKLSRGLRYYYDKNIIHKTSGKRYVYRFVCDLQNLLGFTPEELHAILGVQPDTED
As to conditions: protein: recombinant; tags: N-terminal GST; dsDNA, one strand shown. Put shortly:
as §1

Another assay has as its target T9, SPDEF (Homo sapiens, UniProt O95238 1-335).
T9 sequence: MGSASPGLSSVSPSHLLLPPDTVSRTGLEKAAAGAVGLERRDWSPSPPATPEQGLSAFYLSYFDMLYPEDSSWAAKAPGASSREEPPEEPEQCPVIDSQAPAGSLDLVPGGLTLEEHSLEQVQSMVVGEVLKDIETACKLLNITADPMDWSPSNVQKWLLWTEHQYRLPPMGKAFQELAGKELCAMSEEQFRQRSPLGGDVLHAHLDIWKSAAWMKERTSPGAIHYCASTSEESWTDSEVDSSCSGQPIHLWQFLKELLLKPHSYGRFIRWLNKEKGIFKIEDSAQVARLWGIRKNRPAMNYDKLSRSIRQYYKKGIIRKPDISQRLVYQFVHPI
As to conditions: protein: recombinant; tags: N-terminal GST; dsDNA, one strand shown. Put shortly: as §1

A further assay addresses T10, ETV7 (Homo sapiens, UniProt Q9Y603 1-341).
T10 sequence: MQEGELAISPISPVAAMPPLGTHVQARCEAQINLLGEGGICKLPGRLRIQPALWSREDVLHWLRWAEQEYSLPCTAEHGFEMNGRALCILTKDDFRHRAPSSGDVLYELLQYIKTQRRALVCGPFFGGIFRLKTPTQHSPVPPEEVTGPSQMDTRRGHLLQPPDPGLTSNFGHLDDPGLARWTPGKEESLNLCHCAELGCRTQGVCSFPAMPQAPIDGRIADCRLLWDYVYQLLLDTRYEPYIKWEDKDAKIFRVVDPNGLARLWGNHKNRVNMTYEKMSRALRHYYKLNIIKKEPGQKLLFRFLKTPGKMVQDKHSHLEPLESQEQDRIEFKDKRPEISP
To be noted: protein: recombinant; tags: N-terminal GST; dsDNA, one strand shown. Put shortly:
as §1

The next assay concerns the target T11, ELF5 (Homo sapiens, UniProt Q9UKW6-2 1-255).
T11 sequence: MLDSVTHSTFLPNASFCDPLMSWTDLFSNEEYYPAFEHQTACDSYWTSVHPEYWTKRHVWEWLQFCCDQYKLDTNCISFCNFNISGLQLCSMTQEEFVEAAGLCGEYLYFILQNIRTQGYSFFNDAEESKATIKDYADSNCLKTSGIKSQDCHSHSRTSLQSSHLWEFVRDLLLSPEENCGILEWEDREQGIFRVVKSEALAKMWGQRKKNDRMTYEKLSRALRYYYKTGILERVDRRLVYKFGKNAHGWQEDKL
To be noted: protein: recombinant; tags: N-terminal GST; dsDNA, one strand shown. Put shortly:
as §1

The next assay deals with T12, ETV3 (Homo sapiens, UniProt P41162-2 1-143).
T12 sequence: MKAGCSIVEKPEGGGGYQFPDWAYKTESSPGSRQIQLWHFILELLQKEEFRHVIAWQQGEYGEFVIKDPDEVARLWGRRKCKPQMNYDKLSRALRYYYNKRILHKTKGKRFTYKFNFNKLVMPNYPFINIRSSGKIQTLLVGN
To be noted: protein: recombinant; tags: N-terminal GST; dsDNA, one strand shown. A digest of the protocol: as §1

A further assay addresses ETV6 (Homo sapiens, UniProt P41212 1-452). As to conditions: protein: recombinant; tags: N-terminal GST; dsDNA, one strand shown. Put shortly:
as §1

Sequence of ELF4 (Q99607 whole entry): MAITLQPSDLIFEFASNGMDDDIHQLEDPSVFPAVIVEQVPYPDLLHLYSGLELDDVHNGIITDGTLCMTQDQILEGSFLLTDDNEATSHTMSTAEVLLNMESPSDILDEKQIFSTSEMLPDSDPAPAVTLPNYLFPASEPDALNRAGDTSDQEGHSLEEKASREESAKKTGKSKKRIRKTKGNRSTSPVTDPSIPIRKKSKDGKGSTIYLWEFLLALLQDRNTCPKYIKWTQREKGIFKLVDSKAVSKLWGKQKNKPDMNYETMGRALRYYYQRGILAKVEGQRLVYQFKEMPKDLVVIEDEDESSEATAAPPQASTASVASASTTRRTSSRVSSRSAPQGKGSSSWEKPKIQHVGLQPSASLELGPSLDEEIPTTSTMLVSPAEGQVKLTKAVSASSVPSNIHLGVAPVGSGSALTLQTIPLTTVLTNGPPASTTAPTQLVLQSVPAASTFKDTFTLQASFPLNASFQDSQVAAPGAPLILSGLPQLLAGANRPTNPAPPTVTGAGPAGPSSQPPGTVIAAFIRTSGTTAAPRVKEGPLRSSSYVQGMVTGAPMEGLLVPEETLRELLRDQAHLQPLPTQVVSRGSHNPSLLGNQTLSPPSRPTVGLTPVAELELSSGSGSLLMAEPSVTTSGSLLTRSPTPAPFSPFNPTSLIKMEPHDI
Sequence of ETV1 (P50549 whole entry): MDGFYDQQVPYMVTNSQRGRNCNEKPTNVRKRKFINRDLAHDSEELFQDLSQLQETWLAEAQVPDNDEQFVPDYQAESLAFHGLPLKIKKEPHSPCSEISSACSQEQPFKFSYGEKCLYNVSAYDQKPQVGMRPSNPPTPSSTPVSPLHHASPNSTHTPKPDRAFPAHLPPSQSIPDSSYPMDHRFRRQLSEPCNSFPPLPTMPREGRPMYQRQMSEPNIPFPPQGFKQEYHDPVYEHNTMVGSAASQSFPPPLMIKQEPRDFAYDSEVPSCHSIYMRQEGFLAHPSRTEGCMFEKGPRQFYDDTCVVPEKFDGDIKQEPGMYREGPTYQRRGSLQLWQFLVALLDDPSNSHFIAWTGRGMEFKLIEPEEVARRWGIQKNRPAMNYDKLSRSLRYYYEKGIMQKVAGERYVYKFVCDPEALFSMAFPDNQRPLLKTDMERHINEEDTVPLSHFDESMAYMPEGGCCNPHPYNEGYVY
Sequence of ETV6 (P41212 whole entry): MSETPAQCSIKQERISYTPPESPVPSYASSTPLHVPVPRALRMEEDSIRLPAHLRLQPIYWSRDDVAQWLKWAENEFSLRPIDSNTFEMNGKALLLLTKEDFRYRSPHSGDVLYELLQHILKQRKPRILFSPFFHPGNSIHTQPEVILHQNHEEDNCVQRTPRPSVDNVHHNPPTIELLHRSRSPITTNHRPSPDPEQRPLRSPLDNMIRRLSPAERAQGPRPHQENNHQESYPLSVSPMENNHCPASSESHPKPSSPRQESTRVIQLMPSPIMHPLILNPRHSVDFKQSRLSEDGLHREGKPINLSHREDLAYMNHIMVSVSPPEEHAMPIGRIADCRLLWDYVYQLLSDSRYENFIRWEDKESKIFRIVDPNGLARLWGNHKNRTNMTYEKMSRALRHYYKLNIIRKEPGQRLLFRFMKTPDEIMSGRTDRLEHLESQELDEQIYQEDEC
Sequence of ETV5 (P41161 whole entry): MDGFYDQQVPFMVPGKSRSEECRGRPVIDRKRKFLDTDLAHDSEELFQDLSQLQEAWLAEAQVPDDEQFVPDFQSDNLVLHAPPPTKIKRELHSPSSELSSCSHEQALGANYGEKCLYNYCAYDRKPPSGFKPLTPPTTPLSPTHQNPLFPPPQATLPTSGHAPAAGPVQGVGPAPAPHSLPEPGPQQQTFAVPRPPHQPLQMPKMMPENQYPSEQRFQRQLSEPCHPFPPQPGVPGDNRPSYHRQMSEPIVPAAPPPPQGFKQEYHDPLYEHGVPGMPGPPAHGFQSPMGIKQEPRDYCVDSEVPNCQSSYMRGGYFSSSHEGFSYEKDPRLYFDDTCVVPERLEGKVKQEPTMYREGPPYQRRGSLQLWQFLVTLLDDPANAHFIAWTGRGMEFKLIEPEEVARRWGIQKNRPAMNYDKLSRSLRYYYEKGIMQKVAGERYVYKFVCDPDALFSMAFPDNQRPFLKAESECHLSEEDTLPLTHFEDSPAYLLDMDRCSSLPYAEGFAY
Sequence of HSF1 (Q00613 whole entry): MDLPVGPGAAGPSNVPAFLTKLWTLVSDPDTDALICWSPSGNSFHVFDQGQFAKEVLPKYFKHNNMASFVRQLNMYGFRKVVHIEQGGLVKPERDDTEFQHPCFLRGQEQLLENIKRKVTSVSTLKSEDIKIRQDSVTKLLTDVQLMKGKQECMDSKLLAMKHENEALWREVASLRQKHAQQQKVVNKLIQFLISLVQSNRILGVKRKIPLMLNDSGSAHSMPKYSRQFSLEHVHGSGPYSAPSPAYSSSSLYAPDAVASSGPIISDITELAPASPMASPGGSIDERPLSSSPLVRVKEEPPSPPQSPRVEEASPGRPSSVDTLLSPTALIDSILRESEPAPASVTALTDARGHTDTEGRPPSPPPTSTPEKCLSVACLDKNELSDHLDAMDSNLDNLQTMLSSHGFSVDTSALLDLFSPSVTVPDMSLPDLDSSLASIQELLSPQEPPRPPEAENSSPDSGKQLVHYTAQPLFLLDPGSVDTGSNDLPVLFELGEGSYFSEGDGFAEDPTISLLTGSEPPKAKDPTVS
Sequence of CRX (O43186 whole entry): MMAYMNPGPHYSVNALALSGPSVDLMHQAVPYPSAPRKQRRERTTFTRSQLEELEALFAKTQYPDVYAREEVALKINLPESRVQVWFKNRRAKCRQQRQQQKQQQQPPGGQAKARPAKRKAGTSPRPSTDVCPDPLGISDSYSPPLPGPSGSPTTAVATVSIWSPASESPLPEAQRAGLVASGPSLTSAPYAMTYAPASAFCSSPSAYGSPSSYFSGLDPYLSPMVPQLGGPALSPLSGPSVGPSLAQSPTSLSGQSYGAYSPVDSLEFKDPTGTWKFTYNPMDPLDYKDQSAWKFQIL

Turning to ATCTGC, the binding signal with FEV was 1.41 fold enrichment (6-mer frequency, TF over GST control); with ETV5, 1.46 fold enrichment (6-mer frequency, TF over GST control); in the assay with HSF1, 1.44 fold enrichment (6-mer frequency, TF over GST control); with SPIC, 1.46 fold enrichment (6-mer frequency, TF over GST control); with ELF4, 1.44 fold enrichment (6-mer frequency, TF over GST control); with ELK4, 1.5 fold enrichment (6-mer frequency, TF over GST control). The binding signal with ETV2 was 1.44 fold enrichment (6-mer frequency, TF over GST control); with ELF3 it was 1.14 fold enrichment (6-mer frequency, TF over GST control); in the assay with CRX, 1.67 fold enrichment (6-mer frequency, TF over GST control); in the assay with ETV1, 1.36 fold enrichment (6-mer frequency, TF over GST control); in the assay with ERF, 1.31 fold enrichment (6-mer frequency, TF over GST control); with ETV3L, 1.4 fold enrichment (6-mer frequency, TF over GST control). In addition, the binding signal is 1.37 fold enrichment (6-mer frequency, TF over GST control) with ETS2; 1.36 fold enrichment (6-mer frequency, TF over GST control) with SPDEF; 1.38 fold enrichment (6-mer frequency, TF over GST control) with ETV7; 1.31 fold enrichment (6-mer frequency, TF over GST control) with ELF5; 1.36 fold enrichment (6-mer frequency, TF over GST control) in the assay with ETV3; 1.29 fold enrichment (6-mer frequency, TF over GST control) with ETV6.
